Data as given in PubChem BioAssay (NCATS).
Several values for one entry are separate records, joined by “and”; a condition that tells them apart may be missing. Equal entries are not always repeated. Results filed as inconclusive are left out. Some structures have more than one record in an assay (separate samples or runs), and their calls can disagree. Activity calls are given as the source filed them. Calls come from the whole dose curve; as a rule, active = well fitted curve in the direction sought with a large enough effect; inconclusive = small, poorly fitted or top-dose-only effect, or another doubt; inactive = no such curve, though single readings can be large; an effect the other way counts as inactive or inconclusive.

Experiments:
[1] = qHTS Screen of the MIPE 4.0 Collection Against Ewings Sarcoma (RDES) (AID 1259252); note: nearly all actives have a fitted effect of over 35% in size; note: potency is the fitted concentration of half-maximal effect
In short: (§1)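 Log-phase cells in RPMI with 5% FBS attached for 4 h, then received compounds as a titration for 48 h at 37C, 5% CO2. Viability was read by CellTiter-Glo luminescence and normalized to DMSO and no-cell wells.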

[2] = qHTS Screen of the MIPE 4.0 Collection Against Ewings Sarcoma (TC71) (AID 1259253); note: nearly all actives have a fitted effect of over 40% in size; note: potency is the fitted concentration of half-maximal effect
In short: as §1

[3] = qHTS Screen of the MIPE 4.0 Collection Against Ewings Sarcoma (EW8) (AID 1259255); note: nearly all actives have a fitted effect of over 35% in size; note: potency is the fitted concentration of half-maximal effect
In short: as §1

[4] = qHTS Screen of the MIPE 4.0 Collection Against Ewings Sarcoma (TC32) (AID 1259256); note: nearly all actives have a fitted effect of over 45% in size; note: potency is the fitted concentration of half-maximal effect
In short: as §1

[5] = P-glycoprotein substrates identified in KB-8-5-11 adenocarcinoma cell line, qHTS therapeutic library screen (AID 1346987); note: nearly all actives have a fitted effect of over 65% in size; note: potency is the fitted concentration of half-maximal effect
In short: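 KB-8-5-11: colchicine-selected sub-line of KB-3-1 over-expressing P-gp; assay medium lacked colchicine. 72 h drug exposure at 37 degree C, CellTiter-Glo.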

[6] = NS1 protein of Zika virus - qHTS assay to identify small molecule inhibitors in human HEK 293 cells (AID 1347053); note: nearly all actives have a fitted effect of over 55% in size; note: potency is the fitted concentration of half-maximal effect
In short: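 Following 20 h seeding, HEK 293 cells took compound, then 1 h later ZIKV MR766 (MOI = 0.5). Incubation ran 24 h at 37 C before TR-FRET detection of NS1; a drop in signal indicates inhibition.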

[7] = Identifying Small Molecule Inhibitors of Pancreatic Cancer Stem Cells (SN12C, Spheroid) (AID 1259360); details: Potency: SN12C spheroid viability
In short: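 Pre-formed 14-day tumor spheroids or adherent cells dosed and incubated 48 h, 37C, 5% CO2. Viability assessed by CellTiter-Glo.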

[8] = qHTS assay to identify small molecule inhibitors of chordoma cells - UCH-1 (AID 1259355); note: nearly all actives have a fitted effect of over 55% in size
In short: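 Cells (800/well) were seeded and left overnight at 37 C, 5% CO2, then treated with drugs at 15 concentrations plus a combination mix of auranofin, camptothecin, doxorubicin, rubitecan and topotecan. Viability after 48hr was read by CellTiter-Glo luminescence.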

[9] = qHTS assay to identify small molecule inhibitors of chordoma cells - UCH-2 (AID 1259356); note: series mostly up to about 46 µM
[10] = P-glycoprotein substrates identified in KB-3-1 adenocarcinoma cell line, qHTS therapeutic library screen (AID 1346986); note: nearly all actives have a fitted effect of over 60% in size;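 note: potency is the fitted concentration of half-maximal effect; potency is for cytotoxicity meaning loss of cell viability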
In short: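 Compounds were tested in dose-response against KB-3-1 and KB-8-5-11 cells at 37 degree C for 72 h, and viability was measured by luminescence. AC50 values came from curve fitting with class-based activity calls.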

Measured: Potency

C[C@]12CC[C@H](O)CC1=CCC1C2CC[C@]2(C)C(n3cnc4ccccc43)=CCC12 (some centres undefined)
inactive: [1] | [2] | [3] | [4] | [5] | [6]

COc1ccc(F)c(F)c1C(=O)c1cnc(NC2CCN(S(C)(=O)=O)CC2)nc1N
active: [1] 2640 nM | [2] 1180 nM | [3] 3720 nM | [4] 2350 nM | [5] 3.72 µM and 4.11 µM | [6] 14800 nM

CCCNC(=O)Nc1ccc(Oc2ncnc3cc(OC)c(OC)cc23)cc1Cl
inactive: [1] | [2] | [3] | [4] | [6]

Cc1cc(Nc2nc(N[C@@H](C)c3ccc(F)cc3)c(C#N)cc2F)n[nH]1
inactive: [6]
active: [1] 1660 nM | [2] 13200 nM | [3] 1050 nM | [4] 1320 nM | [5] 935 nM and 580 nM

COc1cccc2c(NCc3ccccc3)nc(-n3c(N)nc4ccccc43)nc12
inactive: [5]
active: [1] 8330 nM | [2] 8330 nM | [3] 8330 nM | [4] 10500 nM | [6] 9350 nM

Cc1cc(CN2CCN(c3c(Br)cnc4nc(-c5ccc(N6CCN(C)CC6)cc5)[nH]c34)CC2)no1
active: [1] 14800 nM | [2] 18700 nM | [3] 935 nM | [4] 1180 nM | [5] 920 nM

Nc1cccc(-c2cc3c(Oc4cccc(O)c4)ncnc3[nH]2)c1
inactive: [6]
active: [1] 2350 nM | [2] 4180 nM | [3] 3320 nM | [4] 2960 nM | [5] 20900 nM

CCS(=O)(=O)c1cccc(-c2cc(C(=O)NC3CCN(C)CC3)c(C)c3[nH]c4ncc(C)cc4c23)c1
active: [1] 743 nM | [2] 3320 nM | [3] 118 nM | [4] 235 nM | [6] 13200 nM

O=C(Cc1ccc(-c2ccc(OCCN3CCOCC3)cc2)cn1)NCc1ccccc1
active: [1] 23.5 nM | [2] 37.2 nM | [3] 23.5 nM | [4] 23.5 nM | [5] 18.7 nM and 580 nM | [6] 74.3 nM

CNC(=O)c1c(F)cccc1Nc1nc(Nc2cc3c(cc2OC)CCN3C(=O)CN(C)C)nc2[nH]ccc12
active: [1] 20900 nM | [2] 20900 nM | [3] 7430 nM | [4] 1320 nM | [5] 16.6 µM and 18.4 µM
inactive: [6]

Cc1cc(C(=O)N2CCN(c3cccc(Cl)c3)CC2)n(-c2ccccc2)n1
active: [1] 743 nM | [2] 6620 nM | [3] 1180 nM | [5] 372 nM and 1.3 µM
inactive: [4]

COc1ccc(C(=O)CC2(O)C(=O)Nc3c(Cl)ccc(Cl)c32)cc1 (centres undefined)
active: [1] 2350 nM | [2] 3320 nM | [3] 1480 nM | [4] 1660 nM | [6] 1050 nM

CCc1cc2c(cc1N1CCC(N3CCOCC3)CC1)C(C)(C)c1[nH]c3cc(C#N)ccc3c1C2=O
inactive: [1] | [2] | [3] | [4] | [6]

Cc1cn2c(-c3cn[nH]c3)cnc2c(Nc2ccc(C(=O)N3CCNCC3)cc2F)n1
active: [1] 16600 nM | [2] 18700 nM | [3] 16600 nM | [4] 13200 nM
inactive: [5] | [6]

CC(C)(C)c1cnc(CSc2cnc(NC(=O)C3CCNCC3)s2)o1
active: [1] 132 nM | [2] 187 nM | [3] 148 nM | [4] 148 nM | [6] 1320 nM
inactive: [5]

CCCCCN(CCC12CC3CC(CC(C3)C1)C2)C(=O)NCCCc1ccncc1
inactive: [7] | [6]
active: [1] 16600 nM | [2] 18700 nM | [4] 14800 nM | [5] 16400 nM

Cc1nc2ccc(CN(C)c3ccc(C(=O)N[C@@H](CCC(=O)O)C(=O)O)s3)cc2c(=O)[nH]1
active: [2] 20.9 nM | [3] 26.4 nM | [4] 33.2 nM
inactive: [8] | [9] | [6]

OCc1ccc(-c2ccc(-c3ccc(CO)s3)o2)s1
active: [1] 52.6 nM | [2] 26400 nM | [4] 18700 nM
inactive and 3.17 µM (active): [5]

CC(C)c1cc(-c2n[nH]c(=O)n2-c2ccc3c(ccn3C)c2)c(O)cc1O
active: [1] 105 nM | [2] 66.2 nM | [4] 52.6 nM | [5] 93.5 nM
inactive: [6]

COC(=O)Nc1nc2ccc(C(=O)c3ccc(F)cc3)cc2[nH]1
active: [1] 743 nM | [2] 1050 nM | [4] 372 nM

Cc1nc(N)ncc1-c1nc(N2CCOCC2)c2sc(C(C)(C)O)cc2n1
active: [1] 1660 nM | [2] 5900 nM | [4] 2350 nM | [10] 1030 nM | [5] 1.48 µM and 1.64 µM

Cc1c(Cn2c(C)nc3c(C(=O)O)cc(N4CCOCC4)cc32)cccc1C(F)(F)F
inactive: [10] | [5] | [6]
active: [1] 14800 nM | [2] 10500 nM | [4] 14800 nM
